In PubChem BioAssay (EPA / NIEHS) one finds AC50 and outcome data, which are given here for 15 compounds.

Structures are written as SMILES. Records with an inconclusive call do not appear. Active and inactive are the calls of the source. How the source made its calls: active means hit-call score of the fitted dose curve at least 0.9, where 1 is the maximum; inconclusive means response in the unintended direction; inactive means score below 0.9.

Assay [1] is described as follows: ACEA_AR_agonist_AUC_viability: ACEA Biosciences xCELLigence Real-Time Cell Analysis on Androgen Receptor Agonism for Viability (AID 2283775).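 On AC50: viability read 80 hours after compound addition.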 In short, it runs like this:
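22Rv1 cells; impedance growth kinetics; 8-pt 1:4 dilutions from 100 uM top final, ≤0.5% DMSO; n = 2; 80 h read; AUC viability, loss-of-signal vs DMSO.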

A short description of assay [2]: ACEA_AR_antagonist_AUC_viability: ACEA Biosciences xCELLigence Real-Time Cell Analysis on Androgen Receptor Antagonism for Viability (AID 2283776).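 Further: 22Rv1 human prostate cancer cells growing on impedance electrode plates; area under impedance growth curve at 80 h after dosing as viability; hits lower the growth signal relative to DMSO meaning cytotoxicity.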 In short, it runs like this:
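22Rv1 prostate cells, continuous dosing up to 100 uM final (0.5% DMSO max), duplicate plates. Growth measured by impedance; AUC at 80 h, loss of signal vs DMSO.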

Assay [3] in a line: ACEA_ER_AUC_viability: ACEA Biosciences xCELLigence Real-Time Cell Analysis on Estrogen Receptor Agonism for Viability (AID 2283782).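 Further: hit means loss of impedance signal meaning reduced cell growth or viability.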 In short, it runs like this: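 Viability endpoint: reduced impedance area under the curve relative to DMSO, recorded by real-time electrode sensing over ~80 h of continuous exposure. Duplicate plates of T47D in hormone-depleted medium; eight concentrations, 1:4 dilutions, 100 uM maximum.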

In assay [4] the target is AR (gene 367) (UniProt P10275). The assay can be described thus: ACEA_AR_agonist_80hr: ACEA Biosciences xCELLigence Real-Time Cell Analysis on Androgen Receptor Agonism for Proliferation (AID 2283783).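 Further: hits increase impedance growth signal above DMSO baseline.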 A digest of the protocol: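 Eight concentrations, 1:4 serial dilution from a 100 uM final top, in biological duplicate. Impedance-based real-time growth of 22Rv1 cells after overnight baseline, recorded hourly and read at 80 hours. Controls: testosterone, MG132, assay media.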
Sequence of AR (gene 367) (P10275 whole entry, looked up): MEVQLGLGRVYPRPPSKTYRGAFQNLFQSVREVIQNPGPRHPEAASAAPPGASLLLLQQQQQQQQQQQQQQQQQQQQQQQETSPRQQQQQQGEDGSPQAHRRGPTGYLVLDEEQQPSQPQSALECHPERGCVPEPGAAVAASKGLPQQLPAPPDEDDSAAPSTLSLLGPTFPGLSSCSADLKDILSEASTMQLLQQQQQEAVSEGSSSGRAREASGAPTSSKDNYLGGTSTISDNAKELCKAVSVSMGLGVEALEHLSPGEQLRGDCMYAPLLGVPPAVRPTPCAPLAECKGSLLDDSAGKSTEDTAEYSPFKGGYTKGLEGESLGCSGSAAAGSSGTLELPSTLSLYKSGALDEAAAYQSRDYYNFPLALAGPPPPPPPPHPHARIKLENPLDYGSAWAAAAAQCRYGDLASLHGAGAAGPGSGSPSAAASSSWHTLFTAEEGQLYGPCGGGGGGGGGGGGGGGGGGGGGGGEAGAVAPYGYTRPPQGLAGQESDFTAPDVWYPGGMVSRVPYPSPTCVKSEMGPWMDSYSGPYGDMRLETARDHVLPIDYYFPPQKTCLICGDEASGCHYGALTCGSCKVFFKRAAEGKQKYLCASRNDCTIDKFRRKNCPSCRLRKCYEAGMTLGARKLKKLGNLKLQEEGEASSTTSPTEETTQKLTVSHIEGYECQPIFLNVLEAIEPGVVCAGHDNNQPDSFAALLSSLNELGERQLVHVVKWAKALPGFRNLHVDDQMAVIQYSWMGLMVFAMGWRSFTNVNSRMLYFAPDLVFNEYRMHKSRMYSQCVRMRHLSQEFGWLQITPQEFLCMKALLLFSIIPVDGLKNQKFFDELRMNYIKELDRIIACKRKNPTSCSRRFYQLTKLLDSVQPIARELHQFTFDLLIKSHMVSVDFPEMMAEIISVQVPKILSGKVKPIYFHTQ

A short description of assay [5]: STM_H9_NormalizedViability: Cytotoxicity Assessment at 120 hours in the Stemina devTOX quickPredict H9 human embryonic stem cell (hESC)-based Assay (AID 2283784). A digest of the protocol:
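Viability endpoint: background-corrected CellTiter-Fluor RFU expressed relative to the 0.1% DMSO mean on each plate. Undifferentiated H9 cells were treated with daily re-dosing and media change, and loss of signal was fitted.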

Assay [6] addresses AR (gene 367) (UniProt P10275). The assay can be described thus: ACEA_AR_antagonist_80hr: ACEA Biosciences xCELLigence Real-Time Cell Analysis on Androgen Receptor Antagonism for Proliferation (AID 2283787).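 Further: 22Rv1 human prostate cancer cells with growth followed by electrical impedance; hits lower the impedance growth signal relative to DMSO.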 In short, it runs like this: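 Impedance-based real-time growth of 22Rv1 prostate cells, read 80 h after dosing. Eight concentrations, 1:4 series, top 100 uM final (0.5% DMSO), n = 2; signal decrease scored against DMSO.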

The test system of assay [7] is zebrafish Estrogen Receptor (ESR2B), gene 317733. The assay can be described thus: ATG_zfER2b_XSP1: Attagene TRANS-FACTORIAL Multi-Species (XSP1) HepG2 Assay for zebrafish Estrogen Receptor (ESR2B) (AID 2283773). In short, it runs like this:
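Medium contained 3 nM 6-alpha-fluorotestosterone. Reporter mRNA induction by exogenous zebrafish ER2b-Gal4 chimera was read 24 h post-dose in transiently transfected HepG2 cells, using RT-PCR, fluorescent labelling, HpaI digestion and capillary electrophoresis.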

Assay [8] has as its system frog Estrogen Receptor (ESR2), gene 100174814. The assay can be described thus: ATG_frER2_XSP1: Attagene TRANS-FACTORIAL Multi-Species (XSP1) HepG2 Assay for frog Estrogen Receptor (ESR2) (AID 2283774). A digest of the protocol: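 Reporter mRNA from a multiplexed TRANS system, measured by RT-PCR with fluorescent labelling and capillary electrophoresis, 24 hours after chemical exposure. Human HepG2 liver cells carried exogenous frog ER-Gal4 chimera; medium included 3 nM 6-alpha-fluorotestosterone; increases versus DMSO analysed.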

Assay [9] concerns the target chicken Estrogen Receptor (ESR1), ESR1 (gene 396099) (UniProt P06212). The assay can be described thus: ATG_chERa_XSP1: Attagene TRANS-FACTORIAL Multi-Species (XSP1) HepG2 Assay for chicken Estrogen Receptor (ESR1) (AID 2283779). In short, it runs like this: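 Trans-activation of an exogenous chicken ERα–Gal4 chimera read as reporter transcript (RT-PCR, fluorescent labeling, capillary electrophoresis) after 24 h compound exposure of transfected HepG2; medium held 3 nM 6-alpha-fluorotestosterone. Positive-direction fit against DMSO.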

The target of assay [10] is Estrogen receptor (Homo sapiens) (UniProt P03372). The assay can be described thus: ATG_hERa_XSP1: Attagene TRANS-FACTORIAL Multi-Species (XSP1) HepG2 Assay for human Estrogen Receptor (ESR1) (AID 2283780). A digest of the protocol:
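Reporter transcripts from multiplexed GAL4-UAS units driven by NR-Gal4 chimeras in transiently transfected HepG2 were measured by RT-PCR with capillary electrophoresis 24 h post-dose, with 3 nM 6-alpha-fluorotestosterone present; gain-of-signal relative to DMSO.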

The test system of assay [11] is turtle Estrogen Receptor (ESR1), gene 101933533. The assay can be described thus: ATG_trERa_XSP1: Attagene TRANS-FACTORIAL Multi-Species (XSP1) HepG2 Assay for turtle Estrogen Receptor (ESR1) (AID 2283781). A digest of the protocol:
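Transactivation measured 24 h post-dose as reporter mRNA (RT-PCR, fluorescent capillary electrophoresis) from an NR-Gal4 turtle ER construct in HepG2. Medium included 3 nM 6-alpha-fluorotestosterone; increase over DMSO fitted.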

Assay [12] addresses Estrogen receptor beta (Homo sapiens) (UniProt Q92731). The assay can be described thus: ATG_hERb_XSP1: Attagene TRANS-FACTORIAL Multi-Species (XSP1) HepG2 Assay for human Estrogen Receptor (ESR2) (AID 2283788). In short, it runs like this:
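HepG2 cells transiently transfected with multiplexed GAL4-UAS reporter units carrying chimeric human ERβ-Gal4; 24 h compound exposure with 3 nM 6-alpha-fluorotestosterone present. Reporter mRNA quantified by RT-PCR, FAM labelling and capillary electrophoresis; gain-of-signal fitted versus DMSO.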

Assay [13] concerns the target GAL4 Transcription Factor (Internal Marker), GAL4 (gene 855828) (UniProt P04386). The assay can be described thus: ATG_GAL4_XSP1: Attagene TRANS-FACTORIAL Multi-Species (XSP1) HepG2 Assay for GAL4 Transcription Factor (Internal Marker) (AID 2283789). In short, it runs like this: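 This background-control endpoint measures GAL4-driven reporter mRNA via RT-PCR and capillary electrophoresis of labelled fragments. Transiently transfected HepG2 cells were treated 24 h, with 3 nM 6-alpha-fluorotestosterone included, and gain-of-signal was fitted against DMSO.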

Assay [14] can be described thus: ATG_M_06_XSP1: Attagene TRANS-FACTORIAL Multi-Species (XSP1) HepG2 Assay for M06 Transcription Factor (Internal Marker) (AID 2283790). A digest of the protocol:
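This background-control readout tracks M06 reporter mRNA, measured by RT-PCR and capillary electrophoresis. HepG2 cells transiently carrying the GAL4-UAS reporter panel were dosed for 24 h with 3 nM 6-alpha-fluorotestosterone added for partial AR stimulation; increases were scored relative to DMSO.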

Assay [15] is described as follows: ATG_M_61_XSP1: Attagene TRANS-FACTORIAL Multi-Species (XSP1) HepG2 Assay for M61 Transcription Factor (Internal Marker) (AID 2283797). A digest of the protocol: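 Background-control readout: reporter transcripts measured by RT-PCR and capillary electrophoresis 24 h after dosing transiently transfected HepG2 multi-reporter cells, with 3 nM 6-alpha-fluorotestosterone present. Fitted in the positive direction relative to DMSO.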

A short description of assay [16]: ATG_M_32_XSP1: Attagene TRANS-FACTORIAL Multi-Species (XSP1) HepG2 Assay for M32 Transcription Factor (Internal Marker) (AID 2283799). In short, it runs like this: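 Reporter transcripts from the M32 internal-control unit measured by RT-PCR, FAM labelling, HpaI digestion and capillary electrophoresis after 24 h compound exposure of transfected HepG2, 3 nM 6-alpha-fluorotestosterone included; DMSO baseline, positive-direction fit.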

Assay [17] addresses Peroxisome proliferator-activated receptor gamma (Homo sapiens) (UniProt P37231). The assay can be described thus: ATG_hPPARg_XSP1: Attagene TRANS-FACTORIAL Multi-Species (XSP1) HepG2 Assay for human Peroxisome Proliferator-activated Receptor gamma (PPARg) (AID 2283800). A digest of the protocol: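 Reporter mRNA induction, measured by RT-PCR with capillary electrophoresis 24 h after dosing, scored as gain over DMSO. Transfected HepG2 cells express exogenous NR-Gal4 chimeras driving GAL4-UAS reporters; medium includes 3 nM 6-alpha-fluorotestosterone.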

Sequence of Estrogen receptor (Homo sapiens) (P03372 whole entry, looked up, the tested form may be a part): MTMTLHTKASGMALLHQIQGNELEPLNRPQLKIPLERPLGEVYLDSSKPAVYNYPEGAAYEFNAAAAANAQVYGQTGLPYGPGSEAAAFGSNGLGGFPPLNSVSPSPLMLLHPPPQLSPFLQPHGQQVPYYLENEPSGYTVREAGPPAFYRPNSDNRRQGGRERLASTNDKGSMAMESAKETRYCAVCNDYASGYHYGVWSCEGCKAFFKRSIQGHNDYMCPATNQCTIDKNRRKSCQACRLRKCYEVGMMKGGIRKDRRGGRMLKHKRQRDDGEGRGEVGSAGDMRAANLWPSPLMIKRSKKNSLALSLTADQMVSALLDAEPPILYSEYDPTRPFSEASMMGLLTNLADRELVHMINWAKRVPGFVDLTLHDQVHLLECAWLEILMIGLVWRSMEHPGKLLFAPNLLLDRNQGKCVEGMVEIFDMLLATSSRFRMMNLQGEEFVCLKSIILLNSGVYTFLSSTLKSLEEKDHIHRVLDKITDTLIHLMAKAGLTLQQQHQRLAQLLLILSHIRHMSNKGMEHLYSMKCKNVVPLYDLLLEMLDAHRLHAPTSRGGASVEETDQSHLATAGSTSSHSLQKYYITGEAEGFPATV
Sequence of Estrogen receptor beta (Homo sapiens) (Q92731 whole entry, looked up, the tested form may be a part): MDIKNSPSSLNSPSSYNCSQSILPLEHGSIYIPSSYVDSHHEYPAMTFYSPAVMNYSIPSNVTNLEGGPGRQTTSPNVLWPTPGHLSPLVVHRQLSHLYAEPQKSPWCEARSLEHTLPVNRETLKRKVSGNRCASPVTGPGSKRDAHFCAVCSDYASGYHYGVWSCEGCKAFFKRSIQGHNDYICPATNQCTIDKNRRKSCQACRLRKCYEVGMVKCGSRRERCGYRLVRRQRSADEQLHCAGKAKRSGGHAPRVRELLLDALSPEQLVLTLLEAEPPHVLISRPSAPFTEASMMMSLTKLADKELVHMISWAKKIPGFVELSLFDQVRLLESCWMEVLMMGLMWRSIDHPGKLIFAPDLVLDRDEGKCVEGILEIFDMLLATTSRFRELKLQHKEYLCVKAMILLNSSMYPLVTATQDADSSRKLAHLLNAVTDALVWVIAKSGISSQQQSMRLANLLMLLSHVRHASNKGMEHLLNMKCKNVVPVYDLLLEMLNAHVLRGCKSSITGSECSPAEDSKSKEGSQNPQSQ
Sequence of Peroxisome proliferator-activated receptor gamma (Homo sapiens) (P37231 whole entry, looked up, the tested form may be a part): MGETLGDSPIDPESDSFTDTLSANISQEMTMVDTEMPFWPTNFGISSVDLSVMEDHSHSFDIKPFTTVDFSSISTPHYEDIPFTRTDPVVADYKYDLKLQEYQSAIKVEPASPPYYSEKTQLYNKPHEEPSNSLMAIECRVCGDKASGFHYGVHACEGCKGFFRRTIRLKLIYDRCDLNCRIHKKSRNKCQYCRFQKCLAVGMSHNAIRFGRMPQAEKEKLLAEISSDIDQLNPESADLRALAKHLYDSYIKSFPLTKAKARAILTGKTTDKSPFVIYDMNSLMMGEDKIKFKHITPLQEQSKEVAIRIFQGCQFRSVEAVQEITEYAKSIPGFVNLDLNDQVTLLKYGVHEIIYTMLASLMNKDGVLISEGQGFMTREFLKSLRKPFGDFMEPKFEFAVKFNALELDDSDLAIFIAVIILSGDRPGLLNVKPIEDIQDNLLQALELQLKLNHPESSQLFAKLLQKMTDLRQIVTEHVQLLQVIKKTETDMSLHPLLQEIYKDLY
Sequence of GAL4 Transcription Factor (Internal Marker), GAL4 (gene 855828) (P04386 whole entry, looked up, the tested form may be a part): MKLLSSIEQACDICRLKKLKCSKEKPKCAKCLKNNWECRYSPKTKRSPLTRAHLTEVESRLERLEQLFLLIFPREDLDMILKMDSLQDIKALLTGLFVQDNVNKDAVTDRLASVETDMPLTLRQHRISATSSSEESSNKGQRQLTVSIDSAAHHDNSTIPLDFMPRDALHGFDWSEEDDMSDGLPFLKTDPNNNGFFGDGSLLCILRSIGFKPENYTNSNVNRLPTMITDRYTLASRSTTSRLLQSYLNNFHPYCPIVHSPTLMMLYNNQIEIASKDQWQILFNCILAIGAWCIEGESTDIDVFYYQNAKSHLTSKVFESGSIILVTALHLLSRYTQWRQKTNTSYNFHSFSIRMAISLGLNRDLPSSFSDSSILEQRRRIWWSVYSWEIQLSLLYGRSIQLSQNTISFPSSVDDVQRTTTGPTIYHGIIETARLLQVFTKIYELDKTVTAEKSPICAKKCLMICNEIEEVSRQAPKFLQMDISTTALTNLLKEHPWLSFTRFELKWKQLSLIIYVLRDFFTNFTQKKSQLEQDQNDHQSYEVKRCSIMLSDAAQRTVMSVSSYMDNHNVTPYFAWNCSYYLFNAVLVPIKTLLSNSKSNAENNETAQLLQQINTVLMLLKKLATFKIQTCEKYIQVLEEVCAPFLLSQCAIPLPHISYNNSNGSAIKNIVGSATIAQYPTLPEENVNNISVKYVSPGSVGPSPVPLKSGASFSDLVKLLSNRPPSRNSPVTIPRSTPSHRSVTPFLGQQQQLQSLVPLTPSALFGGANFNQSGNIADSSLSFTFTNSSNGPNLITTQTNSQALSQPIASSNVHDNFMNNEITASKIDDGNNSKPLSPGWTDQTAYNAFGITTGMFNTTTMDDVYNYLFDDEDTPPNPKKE
Sequence of chicken Estrogen Receptor (ESR1), ESR1 (gene 396099) (P06212 whole entry, looked up, the tested form may be a part): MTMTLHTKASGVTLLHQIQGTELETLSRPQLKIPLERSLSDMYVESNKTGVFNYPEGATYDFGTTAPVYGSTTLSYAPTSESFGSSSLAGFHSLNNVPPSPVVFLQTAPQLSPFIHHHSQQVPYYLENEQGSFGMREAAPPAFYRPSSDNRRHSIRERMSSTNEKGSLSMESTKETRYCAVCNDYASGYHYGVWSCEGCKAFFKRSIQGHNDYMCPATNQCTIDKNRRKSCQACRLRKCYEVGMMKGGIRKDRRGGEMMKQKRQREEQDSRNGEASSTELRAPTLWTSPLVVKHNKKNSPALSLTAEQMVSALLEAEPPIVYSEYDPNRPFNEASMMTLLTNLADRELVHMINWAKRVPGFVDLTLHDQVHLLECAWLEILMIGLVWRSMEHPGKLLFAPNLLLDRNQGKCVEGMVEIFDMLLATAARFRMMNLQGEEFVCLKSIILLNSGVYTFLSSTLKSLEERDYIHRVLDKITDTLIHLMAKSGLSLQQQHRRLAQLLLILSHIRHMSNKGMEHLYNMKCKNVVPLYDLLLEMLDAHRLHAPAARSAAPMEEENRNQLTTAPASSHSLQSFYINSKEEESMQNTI

As to `O=C(NO)C1(NS(=O)(=O)c2ccc(Oc3ccc(F)cc3)cc2)CCOCC1`, the AC50 is 38.5 µM (active) in assay [1] and 50 µM (active) in [2].

Turning to `CC(C)c1nnc2ccc(-c3ocnc3-c3cc(F)ccc3F)cn12`, the concentration at half-maximal activity (AC50) was 66.8 µM (active) in [1] and 37.1 µM (active) in assay [2].

Regarding `O=C(O)c1cccc(C[C@@H]2COc3ccc(OCc4nc5cc(F)ccc5s4)cc3[C@@H]2O)c1`, the outcome in assay [1], in assay [2] and in [3] was inactive.

For the compound `O=C(O)CO`, the call in assay [1] and in assay [2] was inactive.

Consider `CCc1ccc(O)c(C(C)(C)C)c1`, for which the figures for the half-maximal activity concentration (AC50) in assay [1], in assay [2] and in assay [3] were 66.1 µM (active), 70.5 µM (active) and 25.5 µM (active), respectively.

With `OCCNCCO`, the result in [1] and in assay [2] was inactive.

Take `c1ccc2cc3ccccc3cc2c1`: the compound was called inactive in assay [1] and in assay [2].

As for `O=S(=O)(O)c1ccc(N=Nc2c(O)ccc3cc(S(=O)(=O)O)ccc23)cc1`, the compound was classed as inactive in [1].

Regarding `CCOC(N)=O`, the outcome in assay [1], in [2] and in [3] was inactive.

Take `COc1cc2c(c(OC)c1OC)-c1ccc(OC)c(=O)cc1[C@@H](NC(C)=O)CC2`: the AC50 in [1] was 0.00303 µM (active); in assay [2], 0.00231 µM (active); in [3] it was 0.00238 µM (active); in [5] it was 0.0165 µM (active); with AR (gene 367) [6], 0.00409 µM (active). The call with AR (gene 367) [4] was inactive.

For `O=C(O)c1cccc(C(=O)O)c1`, the outcome in assay [1] and in assay [2] was inactive.

In the case of `CNC(C)=O`, the compound was called inactive in assay [1] and in assay [2].

For `OC[C@H]1O[C@@H]2O[C@H]3[C@H](O)[C@@H](O)[C@@H](O[C@H]4[C@H](O)[C@@H](O)[C@@H](O[C@H]5[C@H](O)[C@@H](O)[C@@H](O[C@H]6[C@H](O)[C@@H](O)[C@@H](O[C@H]7[C@H](O)[C@@H](O)[C@@H](O[C@H]1[C@H](O)[C@H]2O)O[C@@H]7CO)O[C@@H]6CO)O[C@@H]5CO)O[C@@H]4CO)O[C@@H]3CO`, the result in [1], in [2] and in assay [3] was inactive.

Consider `OC(CCl)CCl`, for which the call in [1] and in assay [2] was inactive.

Consider `C=CCc1cc(S(=O)(=O)c2ccc(O)c(CC=C)c2)ccc1O`, for which the half-maximal activity concentration (AC50) was 1.68 µM (active) in assay [7]; 1.53 µM (active) in assay [8]; 24.3 µM (active) in assay [1]; 24.5 µM (active) in [2]; 1.19 µM (active) in assay [9]; 1.36 µM (active) in assay [10]. Also, the concentration at half-maximal activity (AC50) in assay [11] is 1 µM (active); in assay [3], 76.7 µM (active); with AR (gene 367) [6], 26.2 µM (active); in assay [17] it was 4.14 µM (active). In addition, the outcome in assay [12], in assay [13], in assay [14], in assay [15] and in assay [16] was inactive.

The AC50 is the concentration giving half of the maximal activity seen.
